JMJD2A Tudor inh: JMJD2A Tudor domain (human) inhibition | AlphaScreen JMJD2A-Tudor / H3K4me3 peptide binding | Potency, µM (series often up to 114 µM), inactives show at the highest dose activity change, negative = inhibition, actives largely listed as inhibitors | hit rate 4.4% among 390,000 | AID 504339; note: % is set by controls: 0 for no effect and ±100 for the full control effect; nearly all actives have a fitted effect of over 50% in size
G9a block: G9a (human) methyltransferase inhibition | Q96KQ7 | G9a H3K9 monomethylation, AlphaScreen, 2 h | Potency, µM (titrated, usually from 102 µM), for inactives: at the highest dose activity, negative = inhibition, most hits filed as inhibitors | hit rate 8.8% among 350,000; note: % is set by controls: 0 for no effect and ±100 for the full control effect; nearly all actives have a fitted effect of over 75% in size
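G9a (20 nM) preincubated 15 min RT with compounds, then 500 nM biotinylated H3K9 peptide and 20 uM SAM added; 2 h RT reaction. Monomethyl-H3K9 product detected by AlphaScreen with anti-H3K9me1 antibody, streptavidin donor and anti-rabbit IgG acceptor beads.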
HP1b binding inh: inhibitors of HP1-beta chromodomain binding to methylated histone tails; hit rate 0.56% among 390,000; AlphaScreen HP1-beta / biotin-H3K9me3 peptide binding; P83916; Potency, µM (doses to about 114 µM), for inactives: top-dose activity change, negative = inhibition, most hits filed as inhibitors; note: nearly all actives have a fitted effect of over 70% in size
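HP1-beta protein (50 nM final) preincubated 30 min at room temperature with biotinylated H3(1-18)K9me3 peptide (50 nM) in PBS pH 7.4, 0.01% Tween-20, then compound added for 30 min. AlphaScreen streptavidin donor/nickel chelate acceptor beads (10 ug/mL final), 30 min dark, luminescence read.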
BAZ2B block: inhibitors of human BAZ2B bromodomain; AlphaScreen BAZ2B-H3K14Ac peptide displacement; Potency, µM (doses to about 114 µM), for the others: at the highest dose activity change, negative = inhibition, hits mostly inhibitors; hit rate 4.4% among 360,000; Q9UIF8; note: % is set by controls: 0 for no effect and ±100 for the full control effect; nearly all actives have a fitted effect of over 60% in size
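AlphaScreen displacement: compounds (up to 110uM) incubated 30 min at room temperature with a preformed 50 nM BAZ2B/50 nM biotinylated H3K14Ac peptide complex in PBS pH 7.4 with Tween-20. Donor and acceptor beads at 10 ug/mL final added, 20 min light-protected before reading.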
L3MBTL1 block: L3MBTL1 (human) inhibition; AlphaScreen L3MBTL1–H3K9me1 peptide binding; Potency, µM (top dose mostly 57.1 µM), inactives show top-dose activity, negative = inhibition, most hits filed as inhibitors; hit rate 0.66% among 230,000; AID 485360; note: % is set by controls: 0 for no effect and ±100 for the full control effect; nearly all actives have a fitted effect of over 60% in size
Target sequence (Q9Y468 whole entry, looked up): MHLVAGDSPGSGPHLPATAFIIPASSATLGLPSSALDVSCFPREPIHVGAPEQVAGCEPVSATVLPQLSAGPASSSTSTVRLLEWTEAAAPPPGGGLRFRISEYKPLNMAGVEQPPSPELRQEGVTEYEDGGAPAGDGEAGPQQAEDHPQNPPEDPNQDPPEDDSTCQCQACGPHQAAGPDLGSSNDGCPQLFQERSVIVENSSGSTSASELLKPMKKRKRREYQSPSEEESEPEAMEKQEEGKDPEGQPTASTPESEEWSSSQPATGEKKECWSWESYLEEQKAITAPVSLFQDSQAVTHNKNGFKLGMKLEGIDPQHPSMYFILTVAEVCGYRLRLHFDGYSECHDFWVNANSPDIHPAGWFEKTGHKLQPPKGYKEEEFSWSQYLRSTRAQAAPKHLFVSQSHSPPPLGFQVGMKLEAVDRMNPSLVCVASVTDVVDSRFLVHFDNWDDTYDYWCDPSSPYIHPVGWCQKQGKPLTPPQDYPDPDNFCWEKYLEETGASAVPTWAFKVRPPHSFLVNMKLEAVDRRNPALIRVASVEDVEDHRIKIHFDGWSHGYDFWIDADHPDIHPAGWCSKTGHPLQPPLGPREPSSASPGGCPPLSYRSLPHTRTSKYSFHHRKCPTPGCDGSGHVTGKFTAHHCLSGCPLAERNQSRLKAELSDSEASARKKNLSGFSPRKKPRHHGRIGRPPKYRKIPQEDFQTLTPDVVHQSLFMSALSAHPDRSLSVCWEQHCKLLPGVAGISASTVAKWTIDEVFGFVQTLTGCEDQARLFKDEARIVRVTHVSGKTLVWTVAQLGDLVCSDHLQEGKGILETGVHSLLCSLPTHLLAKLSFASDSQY
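Displacement of a biotinylated histone H3(1-15) peptide monomethylated at Lys9 (75 nM) from L3MBTL1 (50 nM) was measured by AlphaScreen after a 30 min room-temperature compound incubation; cefsulodin titration served as intraplate control.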
* marks the source's active call; other numbers are inactive results; ? = inconclusive; / = not tested or not shown; [ ] = dose if it differs, or a comment. Sampled rows, rich in hits. Any-hit rate of the full collection: about 11%. Calls come from the whole dose curve; as a rule, active = well fitted inhibition curve with a large enough effect; inconclusive = small, poorly fitted or top-dose-only effect; inactive = no such curve, though single readings can be large or run the other way. Potency is the fitted concentration of half-maximal effect.

SMILES	JMJD2A Tudor inh	G9a block	HP1b binding inh	BAZ2B block	L3MBTL1 block
Cc1cc(OCC(=O)NNC(=S)NC(=O)c2ccc(Br)o2)ccc1Cl	-18%	32µM*	12%	-33%	/
C/C(=N/NC(=O)CNC(=O)C(c1ccccc1)c1ccccc1)c1ccco1	-22%	/	-18%	0%	8%
O=S(=O)(Nc1cc(Sc2ncn[nH]2)c(O)c2ccccc12)c1ccccc1	3.5µM*	1.4µM*	3.5µM*	28µM*	/
Cc1cccc2c1-c1sc(C(=O)N(C)c3cccc(C(F)(F)F)c3)cc1CO2	99%	133%[59 µM]	154%	61%	/
c1ccc(SCCN2CCc3ccccc3C2)cc1	25µM*	40µM*	-32%	5%	14%
O=C(c1cccc(NS(=O)(=O)c2ccc(F)cc2)c1)N1CCN(c2ccccc2)CC1	-24%	-46%	5%	-32%	-8%
CC1=CC(C)(C)NC(=S)N1c1cc(C)cc(C)c1	-15%	-7%[59 µM]	23%	-34%	/
COc1ccccc1NC(=O)c1ccc(CN2C(=O)C(C)=C(c3ccc(C)c(C)c3)S2(=O)=O)cc1	-6%	10%[59 µM]	21%	-18%	/
CCCC(=O)n1nc(-c2ccccc2)nc1SC	27%	1.1µM*	120%	58%	10%
CCOC(=O)/C(=C/C=C1\Sc2ccccc2N1CC)C(C)=O	-33%	?	7%	-32%	-1%
NC(=O)c1ccc[n+](Cc2ccccc2)c1	-5%	71µM*	34%	1%	?
Nc1nc(-c2ccc3c(c2)CCCC3)cs1	?	18µM*	-33%	45µM*	-1%
O=C(O)CCCN1C(=O)/C(=C/C=C/c2ccco2)SC1=S	5.6µM*	-170%[12.7 µM]	14µM*	4µM*	0.71µM*
CCn1c(C(=O)N2CCC(C(=O)N3CCN(c4cccc(C)c4C)CC3)CC2)cc2sccc21	?	?	-12%	22µM*	/
O=S1(=O)N=C(Oc2ccccc2Br)c2ccccc21	79µM*	/	/	/	/
Fc1cccc(Cl)c1/C=C/c1cnc2ccccc2n1	20%	50µM*	28%	5%	/
O=C(CCNc1cccc(F)c1)c1cccc([N+](=O)[O-])c1	?	7.1µM*	-38%	35µM*	-1%
O=[N+]([O-])c1ccc(/C=N/n2cn[nH]c2=S)cc1	7.1µM*	7.9µM*	22%	-32%	4%
NS(=O)(=O)c1ccc(CCNC(=O)c2ccc3nccnc3c2)cc1	40µM*	/	71µM*	/	16µM*
CCCCn1nnc(NC(=O)Cc2ccc(Cl)cc2)n1	-15%	-40%[12.7 µM]	40%	39%	/
COc1cc(OC)c2c(c1C(CCN1CCCC(C)C1)c1ccc(N(C)C)cc1)OC(=O)CC2c1ccc(N(C)C)cc1 (stereo not given)	8.9µM*	/	?	/	/
CCC(C)[C@H](NC(=O)N1CC(=O)Nc2ccccc21)C(=O)N[C@@H](C(=O)O)c1ccccc1 (stereo not given in full)	-24%	79µM*	17%	-12%	/
COc1ccc(Br)c(C(=O)Nc2cc3c(cc2N2CCOCC2)n(C)c(=O)n3C)c1	-19%	-43%[59 µM]	6%	79µM*	/
CCCN1CCN(c2ncnc3sc(C(=O)Nc4cccc(Cl)c4C)c(C)c23)CC1	-26%	7%[12.7 µM]	9%	-28%	/
CN1C(=O)C2(c3ccccc31)N(c1ccc(Br)cc1)C(=O)CS2(=O)=O (stereo not given)	-12%	-23%[59 µM]	18%	3%[57.1 µM]	/
SMILES	JMJD2A Tudor inh	G9a block	HP1b binding inh	BAZ2B block	L3MBTL1 block
CC(=O)c1cc(-c2ccc(F)cc2)n(CC(=O)NC2CCC(C)CC2)c1C (stereo not given)	-20%	-4%[59 µM]	10%	-14%	/
Cc1nn(-c2ccccc2)c(=S)n1-c1ccccc1	1%	-29%[12.7 µM]	37%	7%	/
Cc1ccccc1C(=O)Nc1c(C)nc(Nc2ccccc2)nc1Nc1ccccc1	-5%	5%[59 µM]	33%	-1%	/
CC1=NN(c2ccccc2)C(=O)/C1=C\c1cc(C)n(-c2cccnc2)c1C	-12%	-45%	11%	?	-10%
COc1ccc2cc(/C=C/C(=O)N3CCN(CC(=O)N4CCCCCC4)CC3)ccc2c1	-22%	71µM*	42%	-17%	/
CC1CN(C(=O)/C=C/c2ccccc2[N+](=O)[O-])CC(C)O1 (stereo not given)	10µM*	-4%	23%[57 µM]	-14%	-1%
